Experimental data: PubChem BioAssay (NCI)
Where “and” joins values, the source holds several entries; their conditions need not be identical. Equal entries are not always repeated. This is part of a sample that, as a whole, favours compounds with a hit. Of some 83,000 tested, about 20% had one in any assay.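 Values shown are percent growth following 48 h exposure of cells in 96-well plates to a single concentration of compound; below 10 was considered active.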 Calls of active or inactive are those of the source.

Experiments:
Assay in all cases: NCI-60 one-dose screen, 48 h (100 = growth as untreated, 0 = no growth, -100 = all killed)
[1] = tested on: SK-MEL-2 melanoma
[2] = tested on: EKVX NSCLC
[3] = tested on: SN12C renal
[4] = tested on: TK-10 renal
[5] = tested on: ACHN renal
[6] = tested on: CAKI-1 renal
[7] = tested on: CCRF-CEM leukemia
[8] = tested on: MOLT-4 leukemia
[9] = tested on: SR leukemia
[10] = tested on: RPMI-8226 leukemia
[11] = tested on: OVCAR-8 ovarian
[12] = tested on: OVCAR-5 ovarian
[13] = tested on: OVCAR-4 ovarian
[14] = tested on: IGROV1 ovarian
[15] = tested on: OVCAR-3 ovarian
[16] = tested on: NCI/ADR-RES ovarian
[17] = tested on: UO-31 renal; settings: 10 µM unless noted
[18] = tested on: A498 renal; settings: 10 µM unless noted
[19] = tested on: SK-OV-3 ovarian; settings: 10 µM unless noted
[20] = tested on: HS 578T breast; settings: 10 µM unless noted

Measured: growth

CNC(=O)c1cc(Oc2ccc(CC(=O)Nc3cc(C(C)(C)C)nn3C)cc2)ccn1
active: [8]; 10 µM -64.3%
inactive: [1]; 1 µM 67.9% | [1]; 10 µM 55.6% | [1]; 30 µM 78.3% | [2]; 1 µM 73.5% | [2]; 10 µM 62% | [2]; 30 µM 49.2% | [3]; 1 µM 72.8% | [3]; 10 µM 78.6% | [3]; 30 µM 87.1% | [4]; 1 µM 95.2% | [4]; 10 µM 80.4% | [4]; 30 µM 103% | [5]; 1 µM 67.7% | [5]; 10 µM 67.8% | [5]; 30 µM 73.4% | [6]; 1 µM 57.9% | [6]; 10 µM 61.3% | [6]; 30 µM 76.5% | [7]; 1 µM 73.3% | [7]; 10 µM 66.1% | [7]; 30 µM 62.9% | [8]; 1 µM 78% | [8]; 30 µM 65.6% | [9]; 1 µM 82.7% | [9]; 30 µM 48.9% | [10]; 1 µM 46.2% | [10]; 10 µM 62.6% | [11]; 1 µM 72.5% | [11]; 10 µM 71.8% | [11]; 30 µM 70.6% | [12]; 1 µM 104% | [12]; 10 µM 116% | [12]; 30 µM 98.9% | [13]; 1 µM 58.7% | [13]; 10 µM 44.7% | [13]; 30 µM 83.4% | [14]; 1 µM 75.1% | [14]; 10 µM 85.6% | [14]; 30 µM 90.5% | [15]; 1 µM 81.9% | [15]; 10 µM 69.6% | [15]; 30 µM 109% | [16]; 1 µM 85.3% | [16]; 10 µM 76% | [16]; 30 µM 53.7%

CC(C)C(=O)Nc1ccc([N+](=O)[O-])c(C(F)(F)F)c1
inactive: [1]; 10 µM unless noted 111% and 28.9% | [2]; 10 µM unless noted 51.4% and 86.1% | [3]; 10 µM unless noted 65.3% and 88% | [17] 76.1% and 71.9% | [4]; 10 µM unless noted 94.5% and 111% | [5]; 10 µM unless noted 98.4% | [6]; 10 µM unless noted 69.2% and 100% | [18] 84.4% and 96% | [7]; 10 µM unless noted 75.4% and 109% | [8]; 10 µM unless noted 76.8% and 97.8% | [9]; 10 µM unless noted 76.4% and 88.4% | [10]; 10 µM unless noted 63.9% | [11]; 10 µM unless noted 101% and 56.1% | [12]; 10 µM unless noted 90.4% | [13]; 10 µM unless noted 83.1% and 92.5% | [19] 80.2% and 99.6% | [15]; 10 µM unless noted 86.3% and 98.2% | [20] 101% and 85.4% | [16]; 10 µM unless noted 86.2% and 96%
94.5% (inactive) and 5.73% (active): [14]; 10 µM unless noted

Cc1cc(-c2ccc(NS(=O)(=O)c3ccccc3)c(C)c2)ccc1NS(=O)(=O)c1ccccc1
inactive: [1]; 10 µM unless noted 85% and 102% | [2]; 10 µM unless noted 61.5% and 73.6% | [3]; 10 µM unless noted 94.7% and 98.4% | [17] 66.7% and 108% | [4]; 10 µM unless noted 83.4% and 109% | [5]; 10 µM unless noted 81.2% and 96.7% | [6]; 10 µM unless noted 61.3% and 98.8% | [18] 90.8% and 89.8% | [7]; 10 µM unless noted 80.5% and 86.6% | [8]; 10 µM unless noted 41% and 56.3% | [9]; 10 µM unless noted 49.2% and 59.7% | [10]; 10 µM unless noted 53.7% and 66.1% | [11]; 10 µM unless noted 85.4% and 95.8% | [12]; 10 µM unless noted 126% and 111% | [13]; 10 µM unless noted 66.2% and 99% | [19] 102% and 126% | [14]; 10 µM unless noted 69.3% and 117% | [15]; 10 µM unless noted 90.1% and 107% | [20] 83.4% and 92.6% | [16]; 10 µM unless noted 86.1% and 87.3%

CC(=O)Oc1cc(C(=O)O)cc(OC(C)=O)c1OC(C)=O
inactive: [1]; 10 µM unless noted 119% and 107% | [2]; 10 µM unless noted 84.3% and 105% | [3]; 10 µM unless noted 93.9% and 99.7% | [17] 96.7% and 98.2% | [4]; 10 µM unless noted 115% and 102% | [5]; 10 µM unless noted 112% and 98.3% | [6]; 10 µM unless noted 99.5% and 95.5% | [18] 73.8% | [7]; 10 µM unless noted 101% and 104% | [8]; 10 µM unless noted 116% and 94.1% | [9]; 10 µM unless noted 117% and 101% | [10]; 10 µM unless noted 96.7% and 102% | [11]; 10 µM unless noted 103% and 99.9% | [12]; 10 µM unless noted 117% and 94.9% | [13]; 10 µM unless noted 109% and 97% | [19] 94.1% and 102% | [14]; 10 µM unless noted 130% and 95.8% | [15]; 10 µM unless noted 105% | [20] 99.5% and 112% | [16]; 10 µM unless noted 103% and 96.7%
